Values without a mark were called inactive. The source made the active and inactive calls.
What follows are compounds tested against Luciferin 4-monooxygenase (Photinus pyralis) (UniProt P08659) (assay: inhibition of purified Photinus pyralis luciferase – biochemical, luminescence, purified enzyme, 2006 set, primary screen (AID 1141;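 note: cell-free assay with purified firefly luciferase at 100 ng per well in PBS; test concentration not given here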)). Settings: purified firefly luciferase, SteadyGlo luminescence, 30 min; higher = more signal, called active from +8 up or from −8 down.
Sequence of Luciferin 4-monooxygenase (Photinus pyralis) (P08659 whole entry, looked up): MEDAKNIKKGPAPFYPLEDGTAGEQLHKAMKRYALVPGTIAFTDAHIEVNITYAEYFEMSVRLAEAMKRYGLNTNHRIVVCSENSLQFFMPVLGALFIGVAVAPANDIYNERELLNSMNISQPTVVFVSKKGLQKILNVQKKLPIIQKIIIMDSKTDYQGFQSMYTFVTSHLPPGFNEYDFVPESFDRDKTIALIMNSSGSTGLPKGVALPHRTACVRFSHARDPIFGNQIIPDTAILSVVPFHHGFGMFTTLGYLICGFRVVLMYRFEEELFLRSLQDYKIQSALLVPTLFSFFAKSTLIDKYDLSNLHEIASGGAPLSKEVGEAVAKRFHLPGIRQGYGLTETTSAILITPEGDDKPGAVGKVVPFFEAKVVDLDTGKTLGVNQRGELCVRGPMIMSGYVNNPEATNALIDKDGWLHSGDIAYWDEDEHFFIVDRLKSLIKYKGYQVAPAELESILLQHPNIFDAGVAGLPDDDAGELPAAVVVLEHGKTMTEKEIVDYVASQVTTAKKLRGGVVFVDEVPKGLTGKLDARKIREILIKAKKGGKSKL

Row | SMILES | z-score
1 | CC#CC(=O)Oc1ccccc1C=CC(=O)OCC | 1.51
2 | CC(C)CNC(=O)[C@@]1(Cc2ccccc2I)c2ccccc2C(=O)N(C2CCCCC2)[C@H]1c1ccc(CO)cc1 | 0.258
3 | O=C(c1ccccc1)N1C(=O)[C@]2(COC(c3ccc(OCCCO)cc3)=N2)Cc2ccccc21 | -1.19
4 | CC(C)(C)OC(=O)CC[C@]1(C(=O)N2CCOCC2)N=C(c2ccc(OCCCO)cc2)O[C@H]1c1ccccc1N=[N+]=[N-] | -9.23 (active)
5 | COCCOC(=O)N1C(=O)[C@@]2(c3cc(C#CCC(C(=O)OC)C(=O)OC)ccc31)[C@H](c1ccccc1OCCO)N1[C@H](c3ccccc3)[C@H](c3ccccc3)OC(=O)[C@H]1[C@@H]2C(=O)NC[C@H](O)c1ccccc1 | -0.182
6 | COCCCNC(=O)[C@]1(CCC(=O)OC(C)(C)C)N=C(c2ccc(OCCCO)cc2)O[C@@H]1c1ccccc1CN=[N+]=[N-] | -1.11
7 | CCOC(=O)C1=C[C@@H](C(C)(C)C)N(S(=O)(=O)c2ccc(C)cc2)[C@H]1c1ccc(F)cc1 | 1.53
8 | COc1cc(NN2C(C(O)c3ccco3)C=CC3C(=O)N(c4ccccc4)C(=O)C32)cc(OC)c1OC (stereo not given) | -2.51
9 | CCC(CC)C(O)C1C=CC2C(=O)NC(=O)C2N1Nc1ccc(Cl)cc1Cl (stereo not given) | -0.533
10 | CCCC[C@H]1OB(O)C[C@H]2C1=C(COC)Cn1c(=O)n(-c3ccccc3)c(=O)n12 | 0.382
11 | C=C(COC)/C(=C/C[C@@H](OC(C)=O)c1ccc(OCCO)cc1)c1cnc2ccccc2c1 | -0.846
12 | CN(C)C(=O)[C@@]1(CCS(=O)(=O)c2ccccc2)COC(c2ccc(OCCCO)cc2)=N1 | -0.446
13 | CCCCCCc1nc(-c2ccc(OC)nc2)cc2c1[Si](C(C)C)(C(C)C)O[C@H]2c1ccccc1 | 0.974
14 | O=C(CS)NCCCCCCNC(=O)[C@@H]1C[C@@H]2C(=O)N[C@@H](Cc3ccccc3)C(=O)N2[C@@H]1c1cccc(OCCO)c1 | -1.09
15 | COC(=O)[C@@]1(Cc2ccc(OC)cc2)[C@H]2c3cc(C(=O)N(C)C)n(Cc4ccc(S(C)(=O)=O)cc4)c3C[C@H]2CN1C(=O)c1ccccc1 | 1.75
16 | O=C1C[C@@](C(=O)NC2CC2)(c2ccc([N+](=O)[O-])cc2)[C@@H](c2ccc(CO)cc2I)N1C1CCCCC1 | -0.234
17 | CN1C=C(C(=O)OCCS(C)(=O)=O)C(C(=O)OCCS(C)(=O)=O)=CC(c2ccc(CO)cc2)=CC1C1CC1 (stereo not given) | -1.5
18 | O=C1NC(=O)C2C1C=CC(C(O)c1cc(C(F)(F)F)cc(C(F)(F)F)c1)N2Nc1ccccn1 (stereo not given) | 0.0198

Row | SMILES | z-score
19 | CN(C)CCCCCCNC(=O)[C@@H]1C[C@@H]2C(=O)N[C@@H](Cc3ccccc3)C(=O)N2[C@@H]1c1ccc(O)cc1 | 0.205
20 | Cc1nc2cc(Br)ccc2c(=O)o1 | 1.16
21 | O=C(NC1CC1)[C@@H]1c2ccccc2C(=O)N(Cc2ccccc2Cl)[C@H]1c1ccc(CO)cc1 | -1.44
22 | O[C@@H](Cc1ccccc1)[C@H]1C2C=CCCC=C2CN1Cc1cccc(Cl)c1 (stereo not given in full) | -1.89
23 | COCCOC(=O)N1C(=O)[C@@]2(c3cc(C#CCNC(N)=O)ccc31)[C@H](C(=O)N1CCN(c3ncccn3)CC1)[C@H]1C(=O)O[C@H](c3ccccc3)[C@H](c3ccccc3)N1[C@@H]2c1ccc(OCCO)cc1 | -1.47
24 | COCCOC(=O)N1C(=O)[C@@]2(c3cc(C#CCNC(N)=O)ccc31)[C@H](C(=O)Nc1nc3ccccc3s1)[C@H]1C(=O)O[C@H](c3ccccc3)[C@H](c3ccccc3)N1[C@@H]2c1ccc(OCCO)cc1 | -2.41
25 | CC(C)C(O)C1C=CC2C(=O)N(c3ccccc3)C(=O)C2N1Nc1ccc([N+](=O)[O-])cc1 (stereo not given) | 1.18
26 | CCOC(=O)C[C@H]1[C@H](OC(=O)c2ccccc2-c2ccccc2)[C@@H](NC(=O)CC(C)C)c2cc(OCCCO)ccc2N1C(=O)Cc1ccc(OC)cc1 | -0.0339
27 | C=C(CCCC)/C(=C/C[C@H](OC(C)=O)c1ccccc1OCCO)c1cc(C(=O)OC)ccc1OC | -0.687
28 | C=CCC(OC(C)=O)[C@@H]1[C@@H](N(Cc2ccc(-c3ccccc3)cc2)C(=O)Cc2ccc(OC)cc2)c2cc(OCCCO)ccc2N1C(=O)Cc1ccc2ccccc2c1 (stereo not given in full) | -0.358
29 | COc1ccc(CCNC(=O)[C@@]2(Sc3ccc(C)cc3)CC(=O)N(C3Cc4ccccc4C3)[C@@H]2c2ccc(CO)cc2I)cc1 | -0.704
30 | COC(=O)[C@@]1(Cc2ccccc2)N=C(c2ccc(OCCCO)cc2)O[C@H]1c1ccccc1 | -5.51
31 | COCCOC(=O)N1C(=O)[C@@]2(c3cc(C#CCC(C(=O)OC)C(=O)OC)ccc31)[C@H](c1ccccc1OCCO)N1[C@H](c3ccccc3)[C@H](c3ccccc3)OC(=O)[C@H]1[C@@H]2C(=O)N1CCN(c2ncccn2)CC1 | 0.505
32 | C=C(CCCC)/C(=C/C[C@@H](OC(=O)c1ccncc1)c1ccc(OCCO)cc1)c1cc(C(=O)OC)ccc1OC | -0.551
33 | CCCCN1CC=CC23O[C@@H]4C=CCCOC(=O)C4[C@H]2C(=O)N(CCCCCCO)[C@@H]3C1=O (stereo not given in full) | -0.947
34 | CN(C)CCCC[C@@H]1NC(=O)[C@H]2C[C@@H](C(=O)NCCCCCCN)[C@@H](c3ccc(O)cc3)N2C1=O | 0.498
35 | COc1ccc(-c2cc3c(c(-c4ccc(Oc5ccccc5)cc4)n2)[Si](C(C)C)(C(C)C)OC3)cn1 | 0.223

Source: PubChem BioAssay
